PubChem BioAssay (NCATS)
Results filed as inconclusive are left out. Entries that show only a call come without a potency. Calls of active or inactive are those of the source. Calls come from the whole dose curve; as a rule, active = well fitted inhibition curve with a large enough effect; inconclusive = small, poorly fitted or top-dose-only effect; inactive = flat fitted curve, though single readings scatter.

biological target: Glutathione peroxidase 1 (Homo sapiens) (UniProt P07203); experiment: Primary qHTS Assay for Inhibitors of Recombinant Selenoprotein Glutathione Peroxidase 1 (GPX1) (AID 1845191); conditions: recombinant GPX1, GR-coupled NADPH fluorescence, 15 min; series mostly up to 48.8 µM
Sequence (P07203 whole entry, looked up): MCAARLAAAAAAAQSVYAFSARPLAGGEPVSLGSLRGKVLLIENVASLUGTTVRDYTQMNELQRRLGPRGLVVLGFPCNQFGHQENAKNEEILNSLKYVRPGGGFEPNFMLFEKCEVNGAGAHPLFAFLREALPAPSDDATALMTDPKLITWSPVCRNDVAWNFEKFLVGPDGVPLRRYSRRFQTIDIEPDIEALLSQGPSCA
Method in brief: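 GR-coupled readout: NADPH consumption tracked by fluorescence, ex 340/em 450 nm, at t=0 and after 15 min at RT. Final mix 10 nM GPX1, 1 mM GSH, 0.5 mM CHP, 0.5 mM NADPH, 100 nM GR, 0.01% BSA, following 30 min enzyme–compound preincubation.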
Note: nearly all actives have a fitted effect of over 65% in size.

Compound | Potency
C=C1C(=O)O[C@H]2CC(=C)[C@H]3CC[C@@](C)(O)[C@@H]3CC12 (stereo partly drawn) | inactive
CC(=O)OC1CCC2(C)C(CCC3(C)C2CC=C2C4C(C)C(C)CCC4(C)CCC23C)C1(C)C(=O)O (stereo not drawn) | inactive
CC1=C(C(=O)OC2CCCCC2)C(c2ccc([N+](=O)[O-])cc2)C2=C(CC(C)(C)CC2=O)N1 (stereo not drawn) | inactive
COc1ccccc1C(=O)Nc1cccc(NC(=O)c2cccc(C)c2)c1 | inactive
Nc1nc2c(cnn2CCCc2ccc(O)cc2)c2nc(-c3ccco3)nn12 | inactive
CC(C)S(=O)(=O)NC[C@@H]1CC(c2ccc(N3CCCC3)c(F)c2)=NO1 | inactive
Cc1ccc(O)cc1Nc1ccnc(Nc2cccc(C(N)=O)c2)n1 | inactive
O=C(O)c1cccc(-c2ccc(-c3cn(C(=O)N4CCCCC4Cc4ccccc4)nn3)cc2)c1 (stereo not drawn) | inactive
COc1cc2c(cc1O)C1(Cc3ccc4c(c3C1O)OCO4)[N+](C)([O-])CC2 (stereo not drawn) | inactive
c1ccc(-c2cnn3cc(-c4ccc(OCCN5CCOCC5)cc4)cnc23)cc1 | inactive
CC(C)Nc1nc(Nc2ccccc2)nc(-c2ccccc2)n1 | inactive
CNc1nc(Nc2ccc(C(=O)N3CCOCC3)cc2OC)nc2[nH]cc(Cl)c12 | inactive
CN1CC2CN(c3ccc4oc5ccccc5c(=O)c4c3)CC2C1 (stereo not drawn) | inactive
COC1CCN(c2cccc(-c3cc(NC(C)=O)nc(-n4nc(C)cc4C)n3)n2)CC1 | inactive
O=C(Nc1ccc2[nH]nc(-c3ccncc3)c2c1)[C@@H]1CCN(CC(=O)N2CCN(c3ccc(-c4ncccn4)cc3)CC2)C1 | inactive
CC1(C)Oc2ncnc(N)c2N=C1c1ccc(C23CCC(CC(=O)O)(CC2)CC3)cc1 | inactive
NCC1CCN(c2nccc(-c3ccc4ccccc4c3)n2)CC1 | inactive
O=C1Cc2c([nH]c3ccc(Br)cc23)-c2ncccc2N1 | inactive
C=C1C(=O)O[C@@H]2/C=C(\CO)CC/C=C(/C=O)C[C@H](O)[C@@H]12 | inactive
C=C1C(=O)OC[C@@H]1C/C=C(\C)CC1CC(C)C(=O)O1 (stereo partly drawn) | inactive

Compound | Potency
COc1ccccc1-c1ccc(-c2cn(C(=O)N3CCCCC3Cc3ccccc3)nn2)cc1 (stereo not drawn) | inactive
O=C(Nc1ccc(Cl)cc1)Nc1cccc(-c2cccc(N3CCCC3)n2)c1 | inactive
CC(C)(C)c1ccc(C(=O)Nc2cn3cc(-n4ccnc4)ccc3n2)cc1 | inactive
C/C(=N\N=C(N)N)c1cc(NC(=O)CCCCCCCCC(=O)Nc2cc(/C(C)=N/N=C(N)N)cc(/C(C)=N/N=C(N)N)c2)cc(/C(C)=N/N=C(N)N)c1 | inactive
O=C(Nc1nnc(-c2ccc3c(c2)OCCO3)o1)C1CCCCC1 | inactive
O=C(Nc1ccccc1C(=O)Nc1ccc(CCO)cc1)c1ccc([N+](=O)[O-])cc1 | inactive
CCCCC1CCN(CCCN2C(=O)CCc3ccccc32)CC1 | inactive
CCc1ccc(-c2nc(CSCC(=O)NCCc3ccccc3)c(C)o2)cc1 | inactive
CC1(C)CCC(C)(C)c2cc(C#Cc3ccc(C(=O)O)cc3)ccc21 | inactive
CC(C)c1ccc(-c2cc(=O)c3ccccc3o2)cc1 | inactive
O=C(Nc1nc2ccc([N+](=O)[O-])cc2s1)C1CCCCC1 | inactive
O=C(Nc1ccc(-c2ccc(Cl)c(Cl)c2)cc1)C1=C(O)c2ccccc2S(=O)(=O)N1 | inactive
Cc1cc(C(C)Nc2ccccc2C(=O)O)c2nc(N3CCOCC3)cc(=O)n2c1 (stereo not drawn) | inactive
CCCN1CCC=C(c2cc(-c3ccc(C)cc3)no2)C1 | inactive
CCOC(=O)c1csc(Nc2ccc(Cl)cc2)n1 | inactive
CC#C[C@@H](CC(=O)O)c1ccc(OCc2cccc(-c3ccc(C(F)(F)F)cc3)c2)cc1 | inactive
CN(C)c1ccc(NC(=O)NS(=O)(=O)c2ccc(Cl)cc2)cc1 | inactive
CN(C)Cc1ccc(-c2cnn3c(-c4cccc(NC(=O)c5cccc(C(F)(F)F)c5)c4)ccnc23)cc1 | inactive
Cc1cc(C(=O)Nc2cc(Nc3ccc4c(/C=C/c5ccccn5)n[nH]c4c3)ccc2F)n(C)n1 | inactive

biological target: Phospholipid hydroperoxide glutathione peroxidase GPX4 (Homo sapiens) (UniProt P36969); experiment: Primary qHTS Assay for Inhibitors of Recombinant Selenoprotein Glutathione Peroxidase 4 (GPX4) (AID 1845192); conditions: recombinant GPX4, GR-coupled NADPH fluorescence, 15 min; series mostly up to 50 µM; note: potency is the fitted concentration of half-maximal effect
Sequence (P36969 whole entry, looked up): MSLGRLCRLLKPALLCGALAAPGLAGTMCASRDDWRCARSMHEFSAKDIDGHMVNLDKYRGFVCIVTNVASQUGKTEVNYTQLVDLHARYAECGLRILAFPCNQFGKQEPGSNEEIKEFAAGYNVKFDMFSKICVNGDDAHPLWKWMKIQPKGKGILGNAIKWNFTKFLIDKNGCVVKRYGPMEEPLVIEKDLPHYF
Method in brief: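 Steps: GPX4 plus compound, 30 min RT; add GR/GSH/NADPH master mix; start with cumene hydroperoxide; read 340/450 nm fluorescence at 0 and 15 min. Finals were 200 nM GPX4, 1 mM GSH, 0.5 mM CHP, 0.5 mM NADPH, 100 nM GR.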

Compound | Potency
C=C1C(=O)O[C@H]2CC(=C)[C@H]3CC[C@@](C)(O)[C@@H]3CC12 (stereo partly drawn) | inactive
CC(=O)OC1CCC2(C)C(CCC3(C)C2CC=C2C4C(C)C(C)CCC4(C)CCC23C)C1(C)C(=O)O (stereo not drawn) | inactive
CC1=C(C(=O)OC2CCCCC2)C(c2ccc([N+](=O)[O-])cc2)C2=C(CC(C)(C)CC2=O)N1 (stereo not drawn) | inactive
COc1ccccc1C(=O)Nc1cccc(NC(=O)c2cccc(C)c2)c1 | inactive
Nc1nc2c(cnn2CCCc2ccc(O)cc2)c2nc(-c3ccco3)nn12 | inactive
CC(C)S(=O)(=O)NC[C@@H]1CC(c2ccc(N3CCCC3)c(F)c2)=NO1 | inactive
Cc1ccc(O)cc1Nc1ccnc(Nc2cccc(C(N)=O)c2)n1 | inactive
O=C(O)c1cccc(-c2ccc(-c3cn(C(=O)N4CCCCC4Cc4ccccc4)nn3)cc2)c1 (stereo not drawn) | inactive
COc1cc2c(cc1O)C1(Cc3ccc4c(c3C1O)OCO4)[N+](C)([O-])CC2 (stereo not drawn) | inactive
c1ccc(-c2cnn3cc(-c4ccc(OCCN5CCOCC5)cc4)cnc23)cc1 | inactive
CC(C)Nc1nc(Nc2ccccc2)nc(-c2ccccc2)n1 | inactive
CNc1nc(Nc2ccc(C(=O)N3CCOCC3)cc2OC)nc2[nH]cc(Cl)c12 | inactive
CN1CC2CN(c3ccc4oc5ccccc5c(=O)c4c3)CC2C1 (stereo not drawn) | inactive
COC1CCN(c2cccc(-c3cc(NC(C)=O)nc(-n4nc(C)cc4C)n3)n2)CC1 | inactive
O=C(Nc1ccc2[nH]nc(-c3ccncc3)c2c1)[C@@H]1CCN(CC(=O)N2CCN(c3ccc(-c4ncccn4)cc3)CC2)C1 | inactive
CC1(C)Oc2ncnc(N)c2N=C1c1ccc(C23CCC(CC(=O)O)(CC2)CC3)cc1 | inactive
NCC1CCN(c2nccc(-c3ccc4ccccc4c3)n2)CC1 | inactive
O=C1Cc2c([nH]c3ccc(Br)cc23)-c2ncccc2N1 | inactive
C=C1C(=O)O[C@@H]2/C=C(\CO)CC/C=C(/C=O)C[C@H](O)[C@@H]12 | inactive
C=C1C(=O)OC[C@@H]1C/C=C(\C)CC1CC(C)C(=O)O1 (stereo partly drawn) | inactive

Compound | Potency
COc1ccccc1-c1ccc(-c2cn(C(=O)N3CCCCC3Cc3ccccc3)nn2)cc1 (stereo not drawn) | inactive
O=C(Nc1ccc(Cl)cc1)Nc1cccc(-c2cccc(N3CCCC3)n2)c1 | inactive
CC(C)(C)c1ccc(C(=O)Nc2cn3cc(-n4ccnc4)ccc3n2)cc1 | inactive
C/C(=N\N=C(N)N)c1cc(NC(=O)CCCCCCCCC(=O)Nc2cc(/C(C)=N/N=C(N)N)cc(/C(C)=N/N=C(N)N)c2)cc(/C(C)=N/N=C(N)N)c1 | inactive
O=C(Nc1nnc(-c2ccc3c(c2)OCCO3)o1)C1CCCCC1 | inactive
O=C(Nc1ccccc1C(=O)Nc1ccc(CCO)cc1)c1ccc([N+](=O)[O-])cc1 | inactive
CCCCC1CCN(CCCN2C(=O)CCc3ccccc32)CC1 | inactive
CCc1ccc(-c2nc(CSCC(=O)NCCc3ccccc3)c(C)o2)cc1 | inactive
CC1(C)CCC(C)(C)c2cc(C#Cc3ccc(C(=O)O)cc3)ccc21 | inactive
CC(C)c1ccc(-c2cc(=O)c3ccccc3o2)cc1 | inactive
O=C(Nc1nc2ccc([N+](=O)[O-])cc2s1)C1CCCCC1 | inactive
O=C(Nc1ccc(-c2ccc(Cl)c(Cl)c2)cc1)C1=C(O)c2ccccc2S(=O)(=O)N1 | inactive
Cc1cc(C(C)Nc2ccccc2C(=O)O)c2nc(N3CCOCC3)cc(=O)n2c1 (stereo not drawn) | inactive
CCCN1CCC=C(c2cc(-c3ccc(C)cc3)no2)C1 | inactive
CCOC(=O)c1csc(Nc2ccc(Cl)cc2)n1 | inactive
CC#C[C@@H](CC(=O)O)c1ccc(OCc2cccc(-c3ccc(C(F)(F)F)cc3)c2)cc1 | 5.7 µM (active)
CN(C)c1ccc(NC(=O)NS(=O)(=O)c2ccc(Cl)cc2)cc1 | inactive
CN(C)Cc1ccc(-c2cnn3c(-c4cccc(NC(=O)c5cccc(C(F)(F)F)c5)c4)ccnc23)cc1 | inactive
Cc1cc(C(=O)Nc2cc(Nc3ccc4c(/C=C/c5ccccn5)n[nH]c4c3)ccc2F)n(C)n1 | inactive
